The full list was thinned out, with hits kept by preference.
HT1080 IDH1KD tx: kills HT-1080 cells with IDH1 knockdown; HT-1080 IDH1 knockdown viability, ATP luminescence, 48 h; AID 686971; Potency, µM (highest dose often 46.1 µM), without a hit: at the top dose activity, negative = toxicity, hits mostly cytotoxic; hit rate 2% among 360,000;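 note: potency is the fitted concentration of half-maximal effect; 0% = DMSO wells and -100% = cell-free medium wells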
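Assay cells: HT-1080 with IDH1 knockdown, 750 per well, RPMI/5% FBS. Exposure: 48 h at 37 °C following 2 h pre-incubation. Read: CellTiter-Glo luminescence; fitted concentration-response, curve class assigned.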
ALOX12 inh: ALOX12 (human) lipoxygenase inhibition | P18054 | purified 12hLO, xylenol orange hydroperoxide absorbance | Potency, µM (doses to about 108 µM), for the others: at the highest dose activity change, negative = inhibition, hits mostly inhibitors | hit rate 1.1% among 580,000 | AID 1671190; note: potency is the fitted concentration of half-maximal effect
Target sequence (P18054 whole entry, looked up): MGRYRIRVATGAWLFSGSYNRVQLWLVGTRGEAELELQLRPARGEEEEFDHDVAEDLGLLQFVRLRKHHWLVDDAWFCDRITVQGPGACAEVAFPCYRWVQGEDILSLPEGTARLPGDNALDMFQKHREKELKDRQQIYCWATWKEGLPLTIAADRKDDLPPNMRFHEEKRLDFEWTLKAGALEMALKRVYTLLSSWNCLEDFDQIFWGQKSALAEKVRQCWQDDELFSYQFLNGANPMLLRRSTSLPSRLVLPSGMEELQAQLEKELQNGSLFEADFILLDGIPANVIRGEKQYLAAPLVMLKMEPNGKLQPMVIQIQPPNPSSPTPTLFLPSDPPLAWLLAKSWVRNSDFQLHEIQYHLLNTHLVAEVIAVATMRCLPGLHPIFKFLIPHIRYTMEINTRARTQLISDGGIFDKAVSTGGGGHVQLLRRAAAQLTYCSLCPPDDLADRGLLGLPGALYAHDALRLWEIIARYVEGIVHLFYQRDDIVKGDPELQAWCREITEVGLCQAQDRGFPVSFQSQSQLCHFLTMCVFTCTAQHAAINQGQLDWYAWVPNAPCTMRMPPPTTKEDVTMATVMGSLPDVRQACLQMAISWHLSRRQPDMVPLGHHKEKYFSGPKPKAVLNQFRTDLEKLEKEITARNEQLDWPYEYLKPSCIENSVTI
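Purified human 12hLO at 150 nM in 25 mM Hepes, 0.01% Triton X-100, pH 7.0, preincubated 15 min at room temperature with compound. Reaction started with 40 uM arachidonic acid, 30 min at room temperature. Hydroperoxide measured by Fe-xylenol orange, 573/405 nm absorbance ratio.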
TDP1 cell CPT: growth inhibition of DT40 Tdp1-/-;hTDP1 cells with camptothecin (screen for TDP1 inhibitors); chicken DT40 Tdp1-/-;hTDP1 cells + 20 nM CPT, ATP luminescence, 48 h; Potency, µM (top dose mostly 46.2 µM), inactives show at the highest dose activity change, negative = growth inhibition, usual class: inhibitors; hit rate 12% among 420,000; AID 686979; note: potency is the fitted concentration of half-maximal effect; nearly all actives have a fitted effect of over 55% in size
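Chicken DT40 Tdp1-/- cells stably complemented with human TDP1 were seeded at 400 cells/well in medium containing 20 nM camptothecin, exposed to pin-transferred compounds, and grown at 37 °C for at least 48 hr. Viability was read as ATP luminescence.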
IL-1B inflam inh: inhibitors of inflammasome signaling (IL-1 beta secretion); THP-1 LPS/ATP IL-1B secretion, AlphaLISA, 16 h; stronger effect = lower value; activity change, % at 57.5 µM; hit rate 4.7% among 360,000; AID 743279; in the data active = activity change below about -50%; inconclusive = mostly about -30% to -49%
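THP-1 cells pretreated 1 hr with compounds (up to 57.5 uM final), then stimulated with LPS (250 ng/mL final) plus ATP (1.25 mM final); secreted IL-1B measured by AlphaLISA after 16 hr, decreased signal indicating inhibition.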
TDP1 cell noCPT: qHTS for Inhibitors of human tyrosyl-DNA phosphodiesterase 1 (TDP1): qHTS in cells in absence of CPT; DT40 Tdp1-/- hTDP1 cells, no CPT, ATP luminescence, 48 h; Potency, µM (series often up to 46.2 µM), without a hit: top-dose activity change, negative = growth inhibition, usual class: inhibitors; hit rate 15% among 420,000; note: potency is the fitted concentration of half-maximal effect; nearly all actives have a fitted effect of over 55% in size
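Chicken DT40 Tdp1-/- cells complemented with human TDP1, screened without camptothecin (DMSO vehicle only), 400 cells/well. Compounds pin-transferred, cells incubated at 37 °C for at least 48 hr. Growth read as ATP-dependent luminescence (CellTiter-Glo, 30 min at RT).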
HT1080NT lethal: kills 2HG-producing HT-1080-NT fibrosarcoma cells; HT-1080-NT fibrosarcoma viability, CellTiter-Glo ATP luminescence, 48 h; Potency, µM (titrated, usually from 46.1 µM), for the others: top-dose activity, negative = less viability, hits mostly cytotoxic; hit rate 1.6% among 360,000; AID 686970;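 note: NT is the 2HG producing partner of a matched IDH1 knockdown line; potency is the fitted concentration of half-maximal effect; 0% = DMSO-treated cells and -100% = media-only wells without cells; nearly all actives have a fitted effect of over 55% in size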
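Luminescent CellTiter-Glo readout after 48 hours of compound exposure at 37 degrees C defined viability of HT-1080-NT cells. Activity was normalized to DMSO wells and cell-free media wells; concentration-response curves were fitted and assigned curve classes.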
* = called active by the depositor; u = inconclusive; x = no result given; [ ] = dose if it differs, or a comment. Unless noted, calls come from the whole dose curve; as a rule, active = well fitted curve in the direction sought with a large enough effect; inconclusive = small, poorly fitted or top-dose-only effect, or another doubt; inactive = no such curve, though single readings can be large; an effect the other way counts as inactive or inconclusive. Unless noted, % is set by controls: 0 for no effect and ±100 for the full control effect.

SMILES	HT1080 IDH1KD tx	ALOX12 inh	TDP1 cell CPT	IL-1B inflam inh	TDP1 cell noCPT	HT1080NT lethal
COC(c1ccccc1)c1c(-c2ccccc2)nn(C)c1Cl (stereo not drawn)	-10%	0%	1.5µM*	25	u	-3%
CN(/N=C/c1ccc(N(C)C)cc1)C1=NS(=O)(=O)c2ccccc21	u	-22%	4.1µM*	-12	u	u
CS(=O)(=O)NCCc1ccc(C(=O)O)cc1	x	59%	x	x	x	x
COc1ccc(NC(=O)c2nnn(Cc3nc(-c4cc(OC)c(OC)c(OC)c4)oc3C)c2C)cc1Cl	x	-4%	1%	x	-13%	x
Cc1cc(Nc2ccc(F)cc2)c2ccccc2n1	-8%	-17%	u	1	u	-7%
Cc1ccc(C)c(N2CCN(C(=O)c3ccc4c(c3)N(Cc3ccc(F)cc3)C(=O)c3ccccc3S4=O)CC2)c1 (stereo not drawn)	x	-28%	18µM*	x	10µM*	x
COc1ccc(NS(=O)(=O)c2ccc(C)c(C(=O)NCc3ccccc3CN3CCCC3)c2)cc1	-7%	2%	u	-7	u	-12%
CCCCN(CCCC)S(=O)(=O)c1ccc(NC(=O)c2ccc([N+](=O)[O-])cc2Cl)cc1	u	0%	u	0	21µM*	-30%
COc1ccc(CN2CCC(C)CC2)cc1	x	-55%	x	x	x	x
O=C(CSC1=NCCS1)N1CCN(c2ccc(Cl)cc2)CC1	u	-21%	u	-77*	u	-25%
CCOc1ccc(Br)cc1C1C(C#N)=C(N)Oc2cc3c(cc21)OCO3 (stereo not drawn)	x	7.1µM*	x	x	x	x
C[C@H](NC(=O)c1nc[nH]c1C(=O)N[C@@H](Cc1ccccc1)C(=O)OC(C)(C)C)C(=O)OCc1ccccc1	2%	19%	u	28	18µM*	-1%
COc1ccc(S(=O)(=O)N(C)C)cc1NC(=O)C1CCN(c2ncnc3sc(C)c(C)c23)CC1	-29%	-3%	21µM*	-15	9.2µM*	-15%
O=C(/C=C/c1ccccn1)c1ccc(Br)cc1O	8%	u	21µM*	-22	18µM*	4%
O=C(NCc1cccnc1)C1CCN(Cc2cc3ccccc3n2Cc2cccc(Cl)c2)CC1	x	-20%	u	x	18µM*	x
Cc1csc(-c2cnn(-c3ccccc3)c2NC(=O)c2ccc(C(F)(F)F)cc2)n1	-19%	-13%	u	-20	23µM*	-2%
Cc1ccc(OCCCCn2cnc3ccccc32)cc1	-9%	u	16µM*	-19	21µM*	6%
COc1cc(-c2noc(CN3CCN(c4ccccc4)CC3)n2)cc(OC)c1OC	x	-16%	u	x	21µM*	x
COc1ccc(Cl)cc1NC(=O)C1CCN(c2ncnc3c2nc2n3CCCCC2)CC1	x	u	16µM*	x	9.2µM*	x
O=C(O)Cn1ccc2cc(OCCc3cccc(-c4cccc(F)c4)c3)cnc21	x	50µM*	x	x	x	x
Fc1ccccc1-c1nc(NC2CCCC2)c2ccccc2n1	-25%	u	-21%	-53*	-24%	u
COCCn1c(CN(C)Cc2ccccc2)nc2c1c(=O)n(C)c(=O)n2C	-11%	6%[57.4 µM]	u	46	u	18%
Cc1cc(NC(=O)Cc2ccccc2)c2ccccc2n1	-11%	3%	5.2µM*	-22	2.6µM*	u
Cc1ccccc1NC(=O)c1ccc2c(c1)CCCN2S(C)(=O)=O	x	5%	x	x	x	x
COc1ccc2oc(=O)c(C(=O)NCc3ccc(C)cc3)cc2c1	4%	u	-23%	-4	u	u
SMILES	HT1080 IDH1KD tx	ALOX12 inh	TDP1 cell CPT	IL-1B inflam inh	TDP1 cell noCPT	HT1080NT lethal
Cc1cc(C)cc(OCC(=O)N(C)CC(=O)Nc2ccc(Cl)c(C(F)(F)F)c2)c1	-24%	284%	u	-78*	u	-2%
O=C(Cn1nc2c(cc1=O)CCCC2)Nc1ccccc1Br	x	-8%	x	x	x	x
COc1cccc(CNC(=O)c2ccc3nc(-c4ccccc4)c(-c4ccccc4)nc3c2)c1OC	x	3%	23µM*	x	u	x
OC[C@H]1O[C@@H](n2cnc3cncnc32)[C@H](O)[C@@H]1O	x	1%	0.26µM*	x	0.46µM*	x
OCC1(CCc2ccccc2)CCN(Cc2ccc(OC(F)F)cc2)CC1	u	-19%	u	-21	u	u
CN(C)CCCN(C(=O)c1sc2ccccc2c1Cl)c1nc2c(F)cccc2s1	4%	-23%	-23%	-8	u	-2%
O=C(Cn1nc(-c2ccc(Br)cc2)ccc1=O)NCc1ccc2c(c1)OCO2	x	-21%	x	x	x	x
CCn1c(C)c(C(C)=O)c(N2CCN(C(c3ccccc3)c3ccccc3)CC2)nc1=S	u	-27%	9.2µM*	-185*	6.5µM*	u
COC(=O)c1c(C)cccc1NC(=O)c1nn(C)c(=O)c2ccccc12	x	-19%	x	x	x	x
Cc1ccc2nc(Nc3nc(CSc4nnc(C)s4)cc(=O)[nH]3)nc(C)c2c1	1%	-9%	u	-88*	15µM*	0%
Cc1cc(Cl)ccc1NC(=O)C1CCCN1S(=O)(=O)c1ccc2c(c1)CCCC(=O)N2 (stereo not drawn)	x	-25%	15µM*	x	8.2µM*	x
CC1CCC(NC(=O)CN2C(=O)C3CC=CCC3C2=O)CC1 (stereo not drawn)	2%	-5%	-10%	-2	5.8µM*	-3%
O=C(C(c1ccccc1)N1CCN(C2CCS(=O)(=O)C2)CC1)N1CCOCC1 (stereo not drawn)	x	-15%	x	x	x	x
Cc1cccc(C)c1NC(=O)c1cn(-c2ccccc2)nc1-c1ccccc1	16%	-2%	-2%	7	u	16%
Cc1ccc(NC(=O)C(c2ccccc2)C2CCCC2)cc1C (stereo not drawn)	x	13%	x	x	x	x
CCN1CC(c2ccccc2)CC2(CCN(C(=O)c3ccc(C)nc3)CC2)C1 (stereo not drawn)	x	-15%	x	x	x	x
COc1cc(C(CCN2CCCC2)c2c(OC)cc(OC)c3c(-c4ccccc4)cc(=O)oc23)cc(OC)c1OC (stereo not drawn)	-19%	-3%	16µM*	17	21µM*	-26%
CCOc1ccc(-n2c(SCc3nc(-c4ccc(C)cc4)no3)nnc2-c2ccncc2)cc1	10µM*	-28%	u	-11	u	u
CC(C)(C)c1ccc(/C=N/OCC(=O)N2CCC(Cc3ccccc3)CC2)cc1	x	-25%	x	x	x	x
CCc1ccc(NC(=O)c2ccc3c(c2)NC(=O)CS3)cc1	x	20%	x	x	x	x
CCOCCCNC(=S)Nc1ccc2nc3n(c(=O)c2c1)CCCCC3	0%	-2%	-18%	-64*	-25%	-3%

Screens as filed in PubChem BioAssay.
